From PubChem BioAssay AID504848 (National Center for Advancing Translational Sciences (NCATS), 2011)
In all, about 2,300 compounds went through this assay and about 1,400 (61%) were called active. Another 29% or so got no clear call; they are omitted. The set was probably picked from earlier hits. The list shows a part of the results. Values without a mark were called inactive. Calls come from the whole dose curve; as a rule, active = well fitted inhibition curve with a large enough effect; inconclusive = small, poorly fitted or top-dose-only effect, or effect the other way; inactive = no such curve, though single readings can be large or run the other way.

experiment: Confirmation screen for delayed death inhibitors of the malarial parasite plastid, 96 hour incubation; note: nearly all actives have a fitted effect of over 60% in size; details: P. falciparum luciferase growth in erythrocytes; series mostly up to 28.7 µM; activity change, negative = inhibition: at the top concentration
Method in brief: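 Two-generation (96 h, 37 C) exposure of P. falciparum carrying an integrated firefly luciferase reporter in erythrocytes, 0.1% parasitemia and 2% hematocrit final, Albumax-supplemented RPMI. Luminescence decrease measures growth inhibition.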
% is set by controls: 0 for no effect and ±100 for the full control effect; potency is the fitted concentration of half-maximal effect.

SMILES	Potency	activity change, negative = inhibition
CC(=O)/C(C#N)=C1\NC(=O)C(Cc2cc(Cl)ccc2Cl)S1 (stereo not given)	14.1 µM (active)	–
C#Cc1ccc(CN2CCN(CCCc3ccccc3)C(CCO)C2)cc1 (stereo not given)	7.08 µM (active)	–
CCN(CC)CCC[C@H](C)Nc1c2ccc(Cl)cc2nc2ccc(OC)cc12	0.224 µM (active)	–
COc1cc(-c2nnc(NC(=O)CCS(=O)(=O)c3ccccc3)o2)cc(OC)c1OC	12.6 µM (active)	–
CCC(C)[C@H](NC(=O)[C@H](Cc1ccccc1)n1c(=O)[nH]c2ccccc2c1=O)C(=O)NCC1CCC(C(=O)O)CC1 (stereo not given in full)	11.2 µM (active)	–
COc1ccccc1N1CCN(C2CCCN(Cc3ccc(Cl)cc3)C2)CC1 (stereo not given)	2.51 µM (active)	–
O=C(/C=C/c1ccccc1Cl)c1ccc(O)cc1	10 µM (active)	–
Cc1cc(C(C)(C)C)cc(C)c1CCNC(=O)c1ccc[n+]([O-])c1	12.6 µM (active)	–
COc1ccccc1-n1c(=S)[nH]c2c(sc(=S)n2-c2ccc(C)cc2C)c1=O	3.16 µM (active)	–
O=C(NC1CCCCC1)c1ccc(CS(=O)Cc2ccccc2Cl)o1 (stereo not given)	12.6 µM (active)	–
O=C(CN1C(=O)/C(=C/c2ccc(F)cc2)SC1=S)N1CCN(CCc2ccccn2)CC1	15.8 µM (active)	–
O=C(CNC(=O)C1CCCCC1)OC(C(=O)c1ccccc1)c1ccccc1 (stereo not given)	15.8 µM (active)	–
O=C(O)CCCCCNc1nc(-c2ccccc2)nc2ccccc12	10 µM (active)	–
CCn1nc(C)c(NC(=O)CC23CC4CC(CC(C4)C2)C3)c1C	–	-11.8%
C[C@H]1CN=C2N(CCNC(=O)CCC3CCCCC3)[C@H](Cc3ccc(O)cc3)CN21	6.31 µM (active)	–
CCc1nc(SCC(=O)Nc2ccccc2OC)c2c(C)c(C)sc2n1	12.6 µM (active)	–
Cc1ccc(S(=O)(=O)N2CCN(C(=O)CCc3c[nH]c4ccccc34)CC2)c(C)c1	14.1 µM (active)	–
Cc1ccc(-c2nn(-c3ccccc3)cc2CC(=S)N2CCOCC2)cc1	12.6 µM (active)	–
CC(C)N1C/C(=C/c2ccsc2)C(=O)/C(=C/c2ccsc2)C1	5.62 µM (active)	–
Cc1cc(OCC(=O)N[C@@H](CSCc2ccccc2)C(=O)O)c2c(C)c(C)c(=O)oc2c1	14.1 µM (active)	–
Fc1ccc(Nc2nc(N3CCOCC3)nc(N3CCOCC3)n2)cc1	12.6 µM (active)	–
COc1ccc(N(CC(=O)N/N=C/c2cccnc2)S(=O)(=O)c2ccccc2)c(OC)c1	6.31 µM (active)	–
Cc1cc(F)ccc1S(=O)(=O)Nc1ccccc1C(=O)Nc1ccccc1-c1nc2ccccc2[nH]1	4.47 µM (active)	–

SMILES	Potency	activity change, negative = inhibition
Nc1nc(C2CC2)c(Sc2sc(N)nc2C2CC2)s1	–	-23.1%
CC(=O)/C(C#N)=C1\NC(=O)C(Cc2ccc(C)c(C)c2)S1 (stereo not given)	11.2 µM (active)	–
N#C/C(=C\c1ccc(-c2ccc(C(=O)O)cc2)o1)C(=O)Nc1ccc(F)cc1	10 µM (active)	–
Cc1ccc(CN(Cc2ccccn2)C(=O)Nc2ccc(C)c(C)c2)cc1	15.8 µM (active)	–
Fc1ccccc1N1CCN(c2ncnc3[nH]ncc23)CC1	–	-3.78%
O=C(CCN1CCN(S(=O)(=O)c2cccc([N+](=O)[O-])c2)CC1)Nc1ccccc1F	10 µM (active)	–
CCS(=O)(=O)N1Cc2ccccc2CC1C(=O)Nc1cccc(OC)c1 (stereo not given)	–	11%
CCCC(=O)NC(c1ccccc1)c1c(O)ccc2ccccc12 (stereo not given)	4.47 µM (active)	–
CCOc1ccc(-c2cc(C(=O)N/N=C(\C)c3cccnc3)c3ccccc3n2)c(OCC)c1	14.1 µM (active)	–
CCN(CC(=O)Nc1ccc(S(=O)(=O)N2CCOCC2)cc1)Cc1ccccc1	10 µM (active)	–
CN(C)C1(CNC(=O)C2CCC(=O)N(Cc3ccc(Cl)cc3)C2)CCCCC1 (stereo not given)	5.62 µM (active)	–
CN(C)c1ccc(CN(C(=O)c2ccccc2Br)C2CCS(=O)(=O)C2)cc1 (stereo not given)	14.1 µM (active)	–
CN1CCN(c2ncnc3c2c(-c2ccccc2)cn3-c2ccc(F)cc2)CC1	11.2 µM (active)	–
Clc1ccccc1Cn1c(/C=C/c2ccco2)nc2ccccc21	11.2 µM (active)	–
CSc1nc(C)c(C(=O)C[n+]2ccc(C)cc2)cc1C#N	14.1 µM (active)	–
COCCn1c(=NC(=O)/C=C/c2ccccc2)sc2cc(NC(C)=O)ccc21	7.94 µM (active)	–
Nc1ccc[n+](CC(=O)c2ccccc2)c1	12.6 µM (active)	–
CCc1ccc(NC2=CC(=O)C(=O)c3ccccc32)cc1	0.447 µM (active)	–
Cc1cc(Cl)cc(C)c1OCCn1ccnc1	11.2 µM (active)	–
Cc1cc(OCC(=O)N2CCCC2)cc(C)c1Cl	–	-3.62%
CN(Cc1ccc(Cl)c(Cl)c1)C(=O)C1=CC=CN2CCS(=O)(=O)N=C12	5.01 µM (active)	–
Cc1ccc(CNC(=O)COc2ccccc2-c2ccccc2)cc1	11.2 µM (active)	–
Cc1cccc(C)c1OCCn1nc(C(=O)O)c2ccccc2c1=O	–	-21.3%

SMILES	Potency	activity change, negative = inhibition
CCCN1CCN(CCCNC(=O)c2cc3c(s2)-c2c(C)cccc2OC3)CC1	12.6 µM (active)	–
CCCCN1/C(=C/c2cccc[n+]2C)Sc2cc(NC(C)=O)ccc21	1.58 µM (active)	–
O=C(CN1CCN(c2ccc(F)cc2)CC1)Nc1ccc(S(=O)(=O)N2CCOCC2)cc1	10 µM (active)	–
CC(C)Cc1ccc(C(=O)Nc2ccc(Cc3ccncc3)cc2)o1	10 µM (active)	–
COC(=O)C(NC(=O)c1ccccc1C)(Nc1ncc(S(=O)(=O)c2ccc([N+](=O)[O-])cc2)s1)C(F)(F)F (stereo not given)	3.16 µM (active)	–
Cn1nnnc1Sc1ncnc2scc(-c3ccc[nH]3)c12	11.2 µM (active)	–
CC(=O)NC(=S)Nc1ccccc1C(=O)NC1CCCCC1	12.6 µM (active)	–
COc1cc(C2Oc3ccccc3C=C2[N+](=O)[O-])cc(OC)c1OC (stereo not given)	12.6 µM (active)	–
O=C(NCCN1CCOCC1)c1ccc(Cl)c(S(=O)(=O)N2CCCCC2)c1	14.1 µM (active)	–
Cc1cc(C)nc(SCc2nnc(SCC(=O)Nc3nc(-c4ccccc4)cs3)n2C)n1	14.1 µM (active)	–
CC(=O)N(C)C1=C(N2CCOCC2)C(=O)c2ccccc2C1=O	0.0355 µM (active)	–
COc1ccc2[nH]c3c(NCCC4=CCCCC4)ncnc3c2c1	5.62 µM (active)	–
COc1ccc(C)cc1N(CC(=O)Nc1ccc(S(=O)(=O)N2CCCC2)cc1)S(C)(=O)=O	8.91 µM (active)	–
CCC1OC(=O)C[C@@H](O)[C@H](C)[C@@H](OC2OC(C)CC(N(C)C)C2O)[C@@H](CC=O)C[C@@H](C)C(=O)/C=C/[C@]2(C)OC2C1C (stereo not given in full)	1.78 µM (active)	–
COc1ccc(CCN2CCCn3c2nc2c3c(=O)n(Cc3ccccc3F)c(=O)n2C)cc1OC	2.24 µM (active)	–
NC(=O)CC(NC(=O)Cc1ccc(Br)cc1)c1ccc(NC2CC3CCC2C3)c([N+](=O)[O-])c1 (stereo not given)	12.6 µM (active)	–
Cc1ccnc(NCc2cccc3ccccc23)c1	10 µM (active)	–
COc1ccc(CCNC(=O)C2CCN(S(=O)(=O)c3ccc(OC)c(OC)c3)CC2)cc1OC	12.6 µM (active)	–
CCC(=O)c1ccc(OCC(=O)NCC2(N3CCCCC3)CCCCC2)cc1	14.1 µM (active)	–
CCc1ccc(OCCNC(=O)c2ccccc2SCc2ccccc2)cc1	12.6 µM (active)	–
CCC(C)(C)NC(=O)C(c1cccc(OC)c1OC)N(CC(C)C)C(=O)CCC(=O)Nc1cc(C)on1 (stereo not given)	7.94 µM (active)	–
CC(Oc1cccc(Cl)c1)C(=O)Nc1cc(S(=O)(=O)N2CCOCC2)ccc1N1CCCCC1 (stereo not given)	3.98 µM (active)	–
COc1ccccc1OCC(=O)NNc1c2ccccc2nc2ccccc12	5.01 µM (active)	–

SMILES	Potency	activity change, negative = inhibition
CCOC(=O)C(=Cc1ccccc1OC)C(=O)OCC	12.6 µM (active)	–
COC(=O)c1ccccc1SC1CC(=O)N(c2ccccc2)C1=O (stereo not given)	–	-1.25%
COC(=O)/C(=C\c1cc(OC)c(OC)c(OC)c1)c1nc2ccccc2[nH]1	11.2 µM (active)	–
COc1ccccc1-c1cc(C(=O)N/N=C/c2ccc(C)s2)c2ccccc2n1	5.01 µM (active)	–
O=C(Nc1ccc(C2=NCCN2)cc1)c1ccc(C(=O)Nc2ccc(C3=NCCN3)cc2)c(Cl)c1	0.0708 µM (active)	–
CCOc1cc(/C=C2\COc3ccccc3C2=O)ccc1OCC(=O)N(C)C	12.6 µM (active)	–
O=C(Cn1c(=O)c(=O)n(Cc2ccccc2)c2ccc(Cl)cc21)Nc1cccc(F)c1	12.6 µM (active)	–
O=C(Cn1c(=O)oc2ccc(Cl)cc21)NC1CCCCC1	10 µM (active)	–
O=C(Nc1ccon1)c1nc[nH]c1C(=O)NCc1ccccc1	7.94 µM (active)	–
CO[C@H]1[C@H](O[C@H]2O[C@@H](C)[C@@H](O[C@@H]3C[C@](C)(O)[C@H](O)[C@H](C)O3)[C@@H](N(C)C)[C@@H]2O)[C@@H](CC=O)C[C@@H](C)[C@@H](O[C@H]2CC[C@H](N(C)C)[C@H](C)O2)/C=C\C=C/C[C@@H](C)OC(=O)C[C@H]1O	2.51 µM (active)	–
COc1cc(-c2ccc(NC(=O)NC3CC3)c(OC)c2)ccc1NC(=O)NC1CC1	11.2 µM (active)	–
CCN(CC)CCn1c2c(c(SCC(=O)Nc3nc4ccccc4s3)nc1=O)CCCC2	2 µM (active)	–
Cc1nc([N+](=O)[O-])c(Br)n1CC(=O)c1ccc(Cl)cc1	7.94 µM (active)	–
CCN(CCN1CCCC1)C(=O)c1cc(COc2ccccc2SC)on1	12.6 µM (active)	–
CCCCNC(=O)c1onc(CSc2ccccc2C)c1C(=O)O	–	-24.1%
Cc1cccc(OCC(=O)NNc2c3ccccc3nc3ccccc23)c1	4.47 µM (active)	–
CCC(=O)c1ccc(OCC(O)CNC(C)c2ccccc2)cc1 (stereo not given)	11.2 µM (active)	–
Clc1ccc(-c2c[n+](Cc3ccc(Br)cc3)c3n2CCCCC3)cc1	0.0251 µM (active)	–
CCOC(=O)c1c(NC(=S)N2CCCCC2)sc2c1CCN(C(=O)OCC)C2	3.98 µM (active)	–
CC(C)(C)OC(=O)CNC(=O)c1[nH]cnc1C(=O)NC1CCN(C(=O)OC(C)(C)C)CC1	12.6 µM (active)	–
Cc1ccccc1-c1cc(C(=O)n2cccn2)c2cc(Cl)ccc2n1	–	-12.5%
